About 10,000 (3%) of roughly 330,000 compounds were called active.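 The calls were made as follows: active = inhibition of at least 50% at 8 µM in the primary screen; inactive = the rest.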 Many of the other results were omitted from the sample, so actives are more common in it than they were.

For this test, the target named is Protein Mdm4 (Homo sapiens) + E3 ubiquitin-protein ligase Mdm2 (Homo sapiens) (UniProt O15151+Q00987). As to the kind of experiment: disruptors of Mdm2/MdmX RING complex – cell-based, luminescence, split luciferase, SaOS-2, uHTS, primary screen (AID 485346). The following applies: SaOS-2 split-luciferase Mdm2/MdmX complementation, at 8 µM, active compounds read high.
Sequence of Protein Mdm4 (Homo sapiens) + E3 ubiquitin-protein ligase Mdm2 (Homo sapiens) (O15151 whole entry, looked up): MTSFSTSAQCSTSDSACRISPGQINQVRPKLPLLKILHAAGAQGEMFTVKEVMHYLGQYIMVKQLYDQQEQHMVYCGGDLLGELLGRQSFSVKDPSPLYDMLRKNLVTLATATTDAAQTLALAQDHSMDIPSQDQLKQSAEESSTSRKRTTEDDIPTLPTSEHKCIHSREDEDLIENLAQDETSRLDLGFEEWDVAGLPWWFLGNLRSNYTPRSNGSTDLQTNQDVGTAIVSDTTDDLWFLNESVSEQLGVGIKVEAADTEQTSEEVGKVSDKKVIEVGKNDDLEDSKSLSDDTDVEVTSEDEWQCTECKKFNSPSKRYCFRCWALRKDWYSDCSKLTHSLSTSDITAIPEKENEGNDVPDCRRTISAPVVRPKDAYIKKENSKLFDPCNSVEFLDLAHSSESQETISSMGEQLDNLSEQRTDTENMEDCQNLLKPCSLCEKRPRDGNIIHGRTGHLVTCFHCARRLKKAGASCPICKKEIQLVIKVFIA
Sequence of Protein Mdm4 (Homo sapiens) + E3 ubiquitin-protein ligase Mdm2 (Homo sapiens) (Q00987 whole entry, looked up): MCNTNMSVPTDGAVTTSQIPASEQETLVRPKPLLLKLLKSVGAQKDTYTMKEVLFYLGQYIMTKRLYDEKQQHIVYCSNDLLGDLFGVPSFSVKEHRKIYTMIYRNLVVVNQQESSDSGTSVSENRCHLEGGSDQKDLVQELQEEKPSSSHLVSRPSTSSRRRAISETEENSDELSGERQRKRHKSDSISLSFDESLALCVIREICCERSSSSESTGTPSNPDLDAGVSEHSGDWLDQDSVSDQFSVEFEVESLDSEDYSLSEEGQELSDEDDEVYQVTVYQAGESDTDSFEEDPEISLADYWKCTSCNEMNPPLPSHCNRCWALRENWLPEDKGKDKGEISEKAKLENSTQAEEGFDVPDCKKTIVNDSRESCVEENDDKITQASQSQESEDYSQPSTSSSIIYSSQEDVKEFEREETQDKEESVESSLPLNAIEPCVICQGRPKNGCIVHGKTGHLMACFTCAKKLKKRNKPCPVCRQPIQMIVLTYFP
The term inhibition denotes the relative decrease from the control value, in per cent. As to `O=C(NCc1cccs1)c1ccc2c(c1)ncn2C1CCCC1`, the inhibition is -11.4% (inactive).

Turning to `OC(CNC1CCCC1)COc1ccc(F)cc1` (stereo not drawn), the inhibition was 7.59% (inactive).

With `CC1CC(C)CN(S(=O)(=O)c2cccc(C(=O)N3C(=O)c4cccc(N)c4C3=O)c2)C1` (stereo not drawn), the inhibition is 19.4% (inactive).

`CCCC(=O)Nc1nc2ccc(NC(=O)c3cccnc3)cc2s1`: the inhibition was 56.4% (active).

`CC(=O)c1ccc(OCCCC(=O)Nc2ccc(C)c(S(=O)(=O)N3CCOCC3)c2)cc1`: the inhibition was 13.1% (inactive).

Regarding `CCOC(CNC(=O)C1CCN(S(=O)(=O)c2ccc3nc4c(c(C(=O)O)c3c2)CC(C)CC4)CC1)OCC` (stereo not drawn), the inhibition was 14.5% (inactive).

As to `CCOc1ccc(C(C)=O)cc1COC(=O)CNC(=O)c1cccs1`, the inhibition was 26.9% (inactive).

Take `CCOc1ccccc1N1CCN(C(=O)COc2ccc3c(C)cc(=O)oc3c2)CC1`: the inhibition is 18.6% (inactive).

Consider `O=C(Cc1ccc(S(=O)(=O)N2CCOCC2)s1)NCCOc1ccccc1F`, for which the inhibition was 11.2% (inactive).

On to `COc1ccccc1NC(=O)CN(c1ccccc1OC)S(=O)(=O)c1ccccc1`, for which the inhibition is -19.5% (inactive).

Turning to `COc1ccccc1N1CCN(c2ncnc3sc(C)c(-c4ccccc4)c23)CC1`, the inhibition was 69.2% (active).

In the case of `CCN(CC(=O)NC(C)C)C(=O)c1cc(S(=O)(=O)N2CCCCC2)ccc1N1CCCCC1`, the inhibition was 2.7% (inactive).

Turning to `CCN1C(=S)N[C@@H](CCc2ccccc2)[C@H](C(=O)OC)[C@H]1C`, the inhibition is 6.92% (inactive).

In the case of `O=C(NC1(C(F)(F)F)NC(=O)N(C2CCCCC2)C1=O)c1ccco1` (stereo not drawn), the inhibition was 1.56% (inactive).

Consider `O=C(NCCc1ccccc1)Oc1ccc(Cl)cc1`, for which the inhibition is 11.2% (inactive).

Consider `COc1ccccc1NC(=O)CCC(=O)N1CC(C)Oc2ccc(C)cc21` (stereo not drawn), for which the inhibition was 13.9% (inactive).

In the case of `Cc1ccc(C(=O)O)cc1NC(=O)c1ccc(Cn2nc(C)c(Cl)c2C)o1`, the inhibition was 2.65% (inactive).

For `CC(=O)C1=C(O)C(=O)N(c2ccc(Br)cc2)C1c1ccc([N+](=O)[O-])cc1` (stereo not drawn), the inhibition was 16.7% (inactive).

In the case of `C=CCNC(=O)/C(=C\c1cccc([N+](=O)[O-])c1)NC(=O)c1ccccc1`, the inhibition is 22.1% (inactive).

For `COc1ccc(S(=O)(=O)N2CCN(c3cnccn3)CC2)cc1`, the inhibition is 13.5% (inactive).

As for `CCn1c(/C=C/Nc2ccccc2)[n+](CC)c2ccc(C(=O)OCC(F)(F)F)cc21`, the inhibition was 50.7% (active).

In the case of `COCCCNC(=S)N(CCN(C)C)Cc1cc2cc3c(cc2[nH]c1=O)OCCO3`, the inhibition is -4.07% (inactive).

Take `Cc1ccc(S(=O)(=O)CC(=O)Nc2nnc(C)s2)cc1`: the inhibition was 7.87% (inactive).

As for `Cc1nc2ccccc2nc1N/N=C/c1ccc(O)cc1O`, the inhibition was 77.6% (active).

On to `O=C(NNC(=O)C(O)c1ccccc1)NC1CCCCC1` (stereo not drawn), for which the inhibition was 16.7% (inactive).

Take `CCOC(=O)c1ccc(NC(=O)c2nc[nH]c2C(=O)N[C@@H](CCCCNC(=O)OC(C)(C)C)C(=O)OC(C)(C)C)cc1`: the inhibition is 53.6% (active).

Turning to `CCOC(=O)c1csc(CCNC(=O)c2oc3c(Cl)cc(C)cc3c2C)n1`, the inhibition was 21.7% (inactive).

In the case of `Cc1cc(C(=O)O)c(S(C)(=O)=O)s1`, the inhibition is 24.5% (inactive).

On to `CN(C)CCN(C(=O)CN1C(=O)c2ccccc2C1=O)c1nc2cc3c(cc2s1)OCCO3`, for which the inhibition was -9.56% (inactive).

Take `COc1ccc(C(=O)COC(=O)c2nn(C)c(=O)c3ccccc23)c(OC)c1`: the inhibition was 3.83% (inactive).

Turning to `O=C(Nc1cccc(-c2cccc(Cl)c2)c1)C1CCN(C2CCC2)CC1`, the inhibition is 63% (active).

Take `Cn1cc(/C=C/c2nc3ccccc3c(=O)n2-c2cccc([N+](=O)[O-])c2)c2ccccc21`: the inhibition is 72.2% (active).

`COc1cccc(CNCCc2c[nH]c3ccccc23)c1OCc1ccccc1F`: the inhibition was 92.8% (active).

Turning to `CN=C(NC#N)NCCSCc1nc[nH]c1C`, the inhibition is 2.92% (inactive).

In the case of `FC(F)(F)Oc1ccc(-c2cn3cccnc3n2)cc1`, the inhibition was -41.1% (inactive).

Regarding `COc1ccc(-c2cc(C(=O)N/N=C/c3cccnc3)c3ccccc3n2)c(OC)c1`, the inhibition was -12.7% (inactive).

With `CC(C)(c1ccccc1)c1ccc(OCCN)cc1`, the inhibition was 29.2% (inactive).

For `Cc1cc(C)nc(/N=C2\NC(=O)CC(C(=O)O)N2c2ccc(Cl)cc2Cl)n1` (stereo not drawn), the inhibition was 3.8% (inactive).

Turning to `CC1(C(=O)NNC(=S)NCC2CCCO2)CC1(Cl)Cl` (stereo not drawn), the inhibition was 9.98% (inactive).

As for `Clc1ccc2c(c1)C1=C(C(c3ccncc3)O2)C(c2ccc(Br)cc2)n2ncnc2N1` (stereo not drawn), the inhibition is 70.4% (active).

On to `COc1cccc(-n2c(SCC(=O)NC3CCCCC3)nc3n[nH]c(C)c3c2=N)c1`, for which the inhibition was 53.3% (active).

For the compound `O=C1NCCn2nc3ccccc3c21`, the inhibition is 16.4% (inactive).

For the compound `Cc1ccc(NC(=O)c2cc3ccccc3o2)cc1`, the inhibition was -218% (inactive).

Regarding `CN(C)c1ccc(C=NCCc2ccc(S(N)(=O)=O)cc2)cc1`, the inhibition was 5.89% (inactive).

As to `C=CCSc1nsc(NC(=O)Nc2cccc(C(C)=O)c2)n1`, the inhibition was 94.3% (active).

Take `C#CCOCCOCCOCCNc1nc(N2CCN(C(=O)CCCCCCCCCCNC(=O)Cn3cc(CCCCCN)nn3)CC2)nc(N2CCN(C(=O)CCCCCCCCCCNC(=O)[C@H](CO)n3cc(CCCSC)nn3)CC2)n1`: the inhibition is 11.3% (inactive).

With `CCN(CC)CCn1cnc2c1c(=O)[nH]c(=O)n2Cc1ccccc1`, the inhibition was 14.5% (inactive).

On to `Cc1ccc2c(c1)C1C[N+](C)(CC(=O)c3ccccc3)CCC1N2C(=O)c1ccccc1Cl` (stereo not drawn), for which the inhibition was -17.1% (inactive).

Consider `c1ccc2c(NCC3CCCO3)nc(-c3ccncc3)nc2c1` (stereo not drawn), for which the inhibition is -16.8% (inactive).

Regarding `S=c1[nH]nc(-c2ccc(Cl)cc2)n1CC1CCCO1` (stereo not drawn), the inhibition is -1.54% (inactive).

`C=CCOc1ccc(/C=C2\SC(=S)N(CCC(=O)O)C2=O)cc1`: the inhibition was 42% (inactive).

`CCc1nc2sc(C(=O)O)c(N)c2c2c1CCCC2`: the inhibition was -3.57% (inactive).

With `Cc1ccc2[nH]c3c(=O)n(Cc4ccccn4)cnc3c2c1`, the inhibition is 7.52% (inactive).

`CCc1ccc(OCC2c3cc(OC)c(OC)cc3CCN2C(C)=O)cc1` (stereo not drawn): the inhibition was 6.86% (inactive).

`CCOc1ccc2[nH]c(=O)c(CN(CCCO)S(=O)(=O)c3ccc(F)cc3)cc2c1`: the inhibition was -3.41% (inactive).

Take `CCOc1ccc2nc(Cl)c(C3CC(c4ccccc4)=NN3C(=O)c3cccs3)cc2c1` (stereo not drawn): the inhibition was 95% (active).

`Cc1cc(C(=O)Cn2cnc3cc([N+](=O)[O-])ccc3c2=O)c(C)n1CC1CCCO1` (stereo not drawn): the inhibition was -7.26% (inactive).

As for `OCCNCc1cccc(OCc2ccccc2Cl)c1`, the inhibition is 20.6% (inactive).

Take `NC(=O)c1cc2ccccc2o/c1=N/NC(=O)c1cccc(F)c1`: the inhibition is 1.22% (inactive).

On to `Cc1nnc(NCCO)c2ccccc12`, for which the inhibition was -14% (inactive).

In the case of `COc1ccc(CNC(=O)COC(=O)c2sccc2C)cc1OC`, the inhibition is 14.3% (inactive).

For the compound `Cc1cc(CNCc2c(C(=O)N(C)Cc3ccccc3)nc3ccccn23)nn1C`, the inhibition is 35.1% (inactive).

Regarding `COc1cccc(/C=N/Nc2cc(C)nc(-c3ccccc3O)n2)c1O`, the inhibition was 93.4% (active).

Take `COCn1c(C(O)c2ccccc2)cc2ccccc21` (stereo not drawn): the inhibition was -4.01% (inactive).

Consider `CCCCc1nc2ccccc2c(=O)n1NC(=O)c1c(O)c2cccc3c2n(c1=O)CC3`, for which the inhibition is 27% (inactive).

In the case of `Cc1cc(C)nc(NC(=O)c2cccc([N+](=O)[O-])c2)c1`, the inhibition was 1.76% (inactive).

Turning to `CN(CCC#N)c1ncnc2scc(-c3ccccc3)c12`, the inhibition was 21.2% (inactive).

For the compound `Cc1cc(C)c(C#N)c(SCC(=O)Nc2ccccc2)n1`, the inhibition is -38.3% (inactive).

Regarding `CCCCC(c1nnnn1CS(=O)(=O)c1ccc(C)cc1)N1CCC(C(N)=O)CC1` (stereo not drawn), the inhibition is 20% (inactive).

Turning to `COCc1cc(C)nc2sc(C(=O)NC3CCCCC3)c(N)c12`, the inhibition was 7.84% (inactive).

Consider `COc1ccc(C/C(C)=N/NC(=O)c2ccncc2)cc1`, for which the inhibition was -14.9% (inactive).

In the case of `C/C(=N\NC(=O)OC(C)(C)C)c1ccc[nH]1`, the inhibition was -29.2% (inactive).

`CS(=O)(=O)c1ccc(-c2nnn(CC(=O)Nc3ccc4c(c3)OCCO4)n2)cc1`: the inhibition is 86.1% (active).

Consider `COc1ccc2nc(/N=C(\N)NC(=O)Nc3ccccc3)nc(C)c2c1`, for which the inhibition was 29% (inactive).

For `COc1ccc2sc(-c3ccc(S(C)(=O)=O)cc3)c(C#Cc3cncn3C)c2c1`, the inhibition is 69.9% (active).

With `O=C(COC(=O)c1ccccn1)NNC(=O)c1ccc(Br)cc1`, the inhibition is 2.38% (inactive).

Consider `CCN(CC(=O)Nc1c(F)cccc1F)C(=O)c1ccc(-c2ccc(C(C)=O)cc2)o1`, for which the inhibition was -16.4% (inactive).

With `N#Cc1ccc(Oc2ccc(C(F)(F)F)cc2NC(=O)c2ccc(F)cc2)cc1`, the inhibition is 9.08% (inactive).

As to `CCC(CO)Oc1cc(NCc2ccccc2)c2ncn(C3CCCC3)c2c1` (stereo not drawn), the inhibition was 7.28% (inactive).

Turning to `C/C(=N\NC(=O)c1ccccc1F)c1ccccn1`, the inhibition was 64.2% (active).

Consider `COc1ccc(-n2c(O)c(C=NCC(c3ccco3)N3CCCC3)c3ccccc3c2=O)cc1OC` (stereo not drawn), for which the inhibition was 15.6% (inactive).

As to `Cc1ccc(NC(=S)NC(NC(=O)Cc2cccc3ccccc23)C(Cl)(Cl)Cl)cc1` (stereo not drawn), the inhibition is 79.8% (active).

For the compound `Cc1c(C(=O)NCC(c2ccco2)N2CCCC2)oc2ccc(Cl)cc12` (stereo not drawn), the inhibition was 21% (inactive).

Turning to `CC1=C(C(N)=O)C(c2ccc(F)cc2)n2nc(CCCO)nc2N1` (stereo not drawn), the inhibition was 1.82% (inactive).

Consider `CCOc1ccc(N/C=C/C(=O)c2ccccc2)cc1`, for which the inhibition is -143% (inactive).

As to `Fc1ccccc1/C=C1\CCCC2=C1Nc1ncnn1C2c1ccccc1F` (stereo not drawn), the inhibition is 98.8% (active).

As for `O=C(NCCCCO)C(F)(F)C(F)(F)C(F)(F)C(=O)NCCCCO`, the inhibition is -22.9% (inactive).

In the case of `NS(=O)(=O)c1ccc(N=Nc2c(O)[nH]c3ccc(Br)cc23)cc1`, the inhibition was 53.6% (active).
